Inconclusive results are not listed. A call without a number means that no potency is given here. The source holds several records for some structures; these can differ, active in one and inactive in another. Calls of active or inactive are those of the source. Unless noted, calls come from the whole dose curve.
How the values were obtained:
[1] = Nuclear factor erythroid 2-related factor 2/antioxidant responsive element (Nrf2/ARE) small molecule agonists: qHTS cell viability counter screen in human keratinocytes (AID 1919968; active = well fitted curve in the direction sought with a large enough effect in the repeat runs; an effect the other way counts as inactive or inconclusive; note: nearly all actives have a fitted effect of over 55% in size)
Procedure, shortened: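 Parallel cytotoxicity read: KeratinoSens HaCaT cells, compound treatment 23 h, viability by CellTiter-Fluor fluorescence 1 h post-reagent.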

[2] = Nuclear factor erythroid 2-related factor 2/antioxidant responsive element (Nrf2/ARE) small molecule agonists: luciferase reporter gene qHTS assay in human keratinocytes (AID 1919969); note: nearly all actives have a fitted effect of over 35% in size; note: potency is the fitted concentration of half-maximal effect
[3] = biological target: Gonadotropin-releasing hormone receptor (Homo sapiens) (UniProt P30968); assay: Human gonadotropin-releasing hormone receptor (GnRHR) small molecule agonists, calcium flux assay in GnRHR-HEK293 cells (AID 1920063); note: nearly all actives have a fitted effect of over 35% in size
Procedure, shortened: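 Calcium flux, agonist mode, human GnRHR stably integrated in HEK293; dye 1 h at 37 C before compound; Ex/Em=480/540 kinetic read, 3 min; 15 concentrations, triplicate.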

[4] = biological target: KiSS-1 receptor (Homo sapiens) (UniProt Q969F8); assay: Human kisspeptin (KISS1R) small molecule agonists, calcium flux assay in KISS1R-HEK293 cells (AID 1920064; active = well fitted curve in the direction sought with a large enough effect in the repeat runs; an effect the other way counts as inactive or inconclusive)
Procedure, shortened: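 Triplicate 15-concentration series were applied to dye-loaded human KISS1R HEK293 cells, and agonist-evoked calcium fluorescence was captured for 3 min.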

[5] = G protein-coupled receptor (GPCR) small molecule agonists, calcium flux assay: HEK293 wild type cell line counter screen (AID 1920065)
Procedure, shortened: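 Non-specific calcium responders were flagged by adding DMSO-dissolved compounds to dye-loaded cells and reading 480/540 nm fluorescence each second for 3 min; ATP served as positive control.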

[6] = p53 small molecule agonists, cell-based qHTS assay with human liver microsomes (AID 1963577);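 note: p53 response element beta-lactamase reporter cells with liver microsomes plus NADPH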
Procedure, shortened: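 Fluorescence of the beta-lactamase reporter in p53RE-bla cells, detected with LiveBLAzer substrate (2 h, room temperature, dark), served as the read-out after 16 h compound exposure at 37 C with human liver microsomes and NADPH, each 0.5 mg/mL final.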

[7] = p53 small molecule agonists, cell-based qHTS assay with human liver microsomes: qHTS cell viability counter screen (AID 1963579); note: nearly all actives have a fitted effect of over 45% in size
Procedure, shortened: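 Cytotoxicity counter screen: p53RE-bla, 4,000 cells/well; 5 h settle, 37 C/5% CO2; cpd + HLM 0.5 mg/mL + NADPH 0.5 mg/mL (final); 16 h, 37 C; CellTiter-Glo, 30 min RT, luminescence.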

[8] = p53 small molecule agonists, cell-based qHTS assay with rat liver microsomes: qHTS cell viability counter screen (AID 1963580); note: nearly all actives have a fitted effect of over 45% in size; note: potency is the fitted concentration of half-maximal effect
Procedure, shortened: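 Rat liver microsome (0.5 mg/mL final) and NADPH (0.5 mg/mL final) co-incubation with compounds for 16 h at 37 C on HCT-116 p53RE-bla cells; cytotoxicity taken from intracellular ATP luminescence.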

[9] = p53 small molecule agonists, cell-based qHTS assay (AID 1963582; active = well fitted activation curve with a large enough effect in the signal ratio in the repeat runs, not every such curve was filed as active; the % refers to the signal ratio)
Procedure, shortened: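 Beta-lactamase reporter cells (p53RE-bla) treated with compounds for 16 h at 37 C; FRET substrate, 2 h, room temperature; fluorescence intensity.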

[10] = biological target: 5-hydroxytryptamine receptor 2A (Homo sapiens) (UniProt P28223); assay: 5-hydroxytryptamine receptor 2A (HTR2A) small molecule antagonists, cell-based qHTS assay (AID 1963586); note: nearly all actives have a fitted effect of over 45% in size
Procedure, shortened: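 CHO cells stably expressing human HTR2A were plated for 18 h at 37 C, then loaded with calcium dye for 1 h. Compounds were preincubated 5 min at room temperature before DOI (4 nM solution) was added. Kinetic fluorescence was read for 3 min.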

[11] = biological target: 5-hydroxytryptamine receptor 2A (Homo sapiens) (UniProt P28223); assay: 5-hydroxytryptamine receptor 2A (HTR2A) small molecule agonists, cell-based qHTS assay (AID 1963587); note: nearly all actives have a fitted effect of over 30% in size
Procedure, shortened: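 Kinetic calcium-flux fluorescence (2 min, 1 sec intervals) after compound addition in agonist mode. HTR2A-CHO cells were cultured 18 h, then dye-loaded 1 h at 37 C.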

[12] = biological target: Muscarinic acetylcholine receptor M1 (Homo sapiens) (UniProt P11229); assay: Cholinergic receptor muscarinic 1 (CHRM1) small molecule agonists, cell-based qHTS assay (AID 1963589); note: nearly all actives have a fitted effect of over 35% in size
Procedure, shortened: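 qHTS, 15-point titration, 3 independent runs: compounds pin-transferred onto dye-loaded CHRM1-CHO cells (human M1), calcium fluorescence followed every second to detect agonism.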

[13] = cAMP Responsive Elements (CRE) small molecule antagonists, cell-based qHTS assay (AID 1963591; active = well fitted inhibition curve with a large enough effect in the signal ratio in the repeat runs, not every such curve was filed as active; the % refers to the signal ratio)
Procedure, shortened: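 Fluorescence intensity from cleaved LiveBLAzer B/G substrate (2 h, room temperature) quantified CRE-bla activity in HEK 293T cells exposed 3 h to compound with 0.25 uM final NKH477.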

[14] = biological target: Beta-2 adrenergic receptor (Homo sapiens) (UniProt P07550); assay: Adrenergic beta2 receptor (ADRB2) small molecule antagonists, cell-based qHTS assay (AID 1963592); note: series mostly up to about 92 µM; nearly all actives have a fitted effect of over 50% in size
Procedure, shortened: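 Assay format: CHO-ADRB2 cells, 18-20hr seeding at 37C/5% CO2, then compound plus 1nM isoproterenol agonist mix for 0.5hr RT. Homogeneous time-resolved fluorescence cAMP detection after 1hr, expressed as 665/615 nm ratio.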

[15] = biological target: Beta-2 adrenergic receptor (Homo sapiens) (UniProt P07550); assay: Adrenergic beta2 receptor (ADRB2) small molecule agonists, cell-based qHTS assay (AID 1963593);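 note: CHO cells stably overexpressing human ADRB2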
Procedure, shortened: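 CHO cells stably over-expressing ADRB2 were plated overnight at 37C, then dosed with compounds plus a stimulation mix containing 100uM IBMX and 25uM Ro-20-1724 for 0.5hr at room temperature. cAMP was measured by HTRF competition, 1hr.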

[16] = biological target: D(2) dopamine receptor (Homo sapiens) (UniProt P14416); assay: Dopamine D2 receptor (DRD2) small molecule agonists, cell-based qHTS assay (AID 1963594); note: nearly all actives have a fitted effect of over 35% in size
Procedure, shortened: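 cAMP accumulation in DRD2-HEK293 cells measured by HTRF after 1 h detection; compounds added 10 min before NKH477 (200nM […]) forskolin-analogue stimulation, 30 min at room temperature, with Ro20-1724 present at 0.1 mM final.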

[17] = biological target: D(2) dopamine receptor (Homo sapiens) (UniProt P14416); assay: Dopamine D2 receptor (DRD2) small molecule antagonists, cell-based qHTS assay (AID 1963595; active = well fitted inhibition curve with a large enough effect in the signal ratio in the repeat runs, with a control signal flat; the % refers to the signal ratio)
Procedure, shortened: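 In this cell-based antagonist screen, compounds act for 10 min at room temperature before a 30 min challenge with 12 nM quinpirole and 200 nM NKH477. cAMP is quantified by HTRF competition in DRD2-HEK293 cells containing 0.1 mM Ro20-1724.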

[18] = p53 small molecule agonists, cell-based qHTS assay: qHTS cell viability counter screen (AID 1963581); note: nearly all actives have a fitted effect of over 45% in size
Procedure, shortened: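 Multiplexed with the reporter read, a CellTiter-Glo step (30 min, room temperature) gauges ATP-based viability of HCT-116 p53RE-bla cells after 16 h compound incubation at 37 C.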

[19] = cAMP Responsive Elements (CRE) small molecule agonists, cell-based qHTS assay (AID 1963590)
Procedure, shortened: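 Quantitative HTS for CRE agonists: HEK 293T CRE-bla cells, overnight plating, 3 h compound incubation at 37 C/5% CO2, then 2 h room-temperature LiveBLAzer B/G FRET substrate loading.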

[20] = biological target: Muscarinic acetylcholine receptor M1 (Homo sapiens) (UniProt P11229); assay: Cholinergic receptor muscarinic 1 (CHRM1) small molecule antagonists, cell-based qHTS assay (AID 1963588); note: nearly all actives have a fitted effect of over 40% in size; note: potency is the fitted concentration of half-maximal effect
Procedure, shortened: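 Compounds were tested at 15 concentrations in three independent runs. Dye-loaded CHRM1-CHO cells were exposed 5 min at room temperature before stimulation by acetylcholine added at 50nM. Intracellular calcium was read kinetically on FDSS for 3 min.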

Sequence of D(2) dopamine receptor (Homo sapiens) (P14416 whole entry, looked up): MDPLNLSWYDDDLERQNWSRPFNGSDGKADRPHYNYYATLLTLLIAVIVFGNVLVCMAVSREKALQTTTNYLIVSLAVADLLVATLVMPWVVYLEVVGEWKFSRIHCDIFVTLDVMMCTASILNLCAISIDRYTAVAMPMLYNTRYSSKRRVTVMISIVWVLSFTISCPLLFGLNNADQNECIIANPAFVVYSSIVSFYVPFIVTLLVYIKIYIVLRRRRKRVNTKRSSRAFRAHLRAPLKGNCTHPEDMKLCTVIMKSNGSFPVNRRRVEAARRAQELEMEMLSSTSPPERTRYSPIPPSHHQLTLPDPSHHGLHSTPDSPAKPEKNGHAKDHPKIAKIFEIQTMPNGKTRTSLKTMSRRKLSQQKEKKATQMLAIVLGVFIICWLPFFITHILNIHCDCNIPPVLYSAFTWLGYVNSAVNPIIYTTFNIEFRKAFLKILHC
Sequence of KiSS-1 receptor (Homo sapiens) (Q969F8 whole entry, looked up): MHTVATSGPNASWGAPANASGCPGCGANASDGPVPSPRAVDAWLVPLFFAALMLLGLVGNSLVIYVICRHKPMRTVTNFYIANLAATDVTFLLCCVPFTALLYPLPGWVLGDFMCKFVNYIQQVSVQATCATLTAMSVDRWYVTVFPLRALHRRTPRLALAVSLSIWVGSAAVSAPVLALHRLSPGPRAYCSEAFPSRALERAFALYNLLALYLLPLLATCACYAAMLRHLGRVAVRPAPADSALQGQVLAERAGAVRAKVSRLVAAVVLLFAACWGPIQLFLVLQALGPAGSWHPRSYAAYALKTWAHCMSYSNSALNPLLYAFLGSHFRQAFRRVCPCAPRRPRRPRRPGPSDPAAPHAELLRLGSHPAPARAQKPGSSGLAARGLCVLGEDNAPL
Sequence of Beta-2 adrenergic receptor (Homo sapiens) (P07550 whole entry, looked up): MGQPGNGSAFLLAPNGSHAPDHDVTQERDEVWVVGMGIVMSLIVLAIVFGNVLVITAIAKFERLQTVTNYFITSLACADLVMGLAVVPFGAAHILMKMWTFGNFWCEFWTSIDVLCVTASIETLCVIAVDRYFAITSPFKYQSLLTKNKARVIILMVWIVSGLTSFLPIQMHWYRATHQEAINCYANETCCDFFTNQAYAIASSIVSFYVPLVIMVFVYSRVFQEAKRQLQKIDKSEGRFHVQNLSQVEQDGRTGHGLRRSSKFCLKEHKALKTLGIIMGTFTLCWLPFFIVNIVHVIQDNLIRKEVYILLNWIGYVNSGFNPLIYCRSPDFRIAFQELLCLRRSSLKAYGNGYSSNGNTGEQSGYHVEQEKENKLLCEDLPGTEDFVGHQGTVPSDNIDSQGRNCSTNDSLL
Sequence of Muscarinic acetylcholine receptor M1 (Homo sapiens) (P11229 whole entry, looked up): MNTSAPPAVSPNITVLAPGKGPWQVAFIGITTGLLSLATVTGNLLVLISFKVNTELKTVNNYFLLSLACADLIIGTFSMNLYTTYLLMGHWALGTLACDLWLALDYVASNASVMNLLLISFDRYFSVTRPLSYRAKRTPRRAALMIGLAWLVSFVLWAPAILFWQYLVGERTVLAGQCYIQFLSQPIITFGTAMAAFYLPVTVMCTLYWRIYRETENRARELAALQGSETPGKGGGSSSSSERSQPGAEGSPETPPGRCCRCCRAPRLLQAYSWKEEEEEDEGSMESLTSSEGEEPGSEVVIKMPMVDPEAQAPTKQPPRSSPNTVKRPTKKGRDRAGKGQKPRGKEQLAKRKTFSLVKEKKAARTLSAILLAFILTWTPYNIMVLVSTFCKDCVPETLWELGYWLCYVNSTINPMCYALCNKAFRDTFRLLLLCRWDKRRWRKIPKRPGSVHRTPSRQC
Sequence of 5-hydroxytryptamine receptor 2A (Homo sapiens) (P28223 whole entry, looked up): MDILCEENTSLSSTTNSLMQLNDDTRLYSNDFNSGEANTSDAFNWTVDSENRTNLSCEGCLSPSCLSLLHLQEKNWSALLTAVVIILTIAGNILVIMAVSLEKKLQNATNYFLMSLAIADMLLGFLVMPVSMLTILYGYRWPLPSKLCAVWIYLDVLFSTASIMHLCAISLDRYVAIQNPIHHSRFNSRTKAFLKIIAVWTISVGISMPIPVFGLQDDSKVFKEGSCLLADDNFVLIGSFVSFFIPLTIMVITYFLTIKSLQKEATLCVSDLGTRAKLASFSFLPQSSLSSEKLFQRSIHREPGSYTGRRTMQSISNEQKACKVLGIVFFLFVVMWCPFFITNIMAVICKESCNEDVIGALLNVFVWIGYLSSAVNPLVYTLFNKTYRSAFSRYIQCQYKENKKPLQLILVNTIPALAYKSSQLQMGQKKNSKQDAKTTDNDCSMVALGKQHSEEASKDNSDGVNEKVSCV
Sequence of Gonadotropin-releasing hormone receptor (Homo sapiens) (P30968 whole entry, looked up): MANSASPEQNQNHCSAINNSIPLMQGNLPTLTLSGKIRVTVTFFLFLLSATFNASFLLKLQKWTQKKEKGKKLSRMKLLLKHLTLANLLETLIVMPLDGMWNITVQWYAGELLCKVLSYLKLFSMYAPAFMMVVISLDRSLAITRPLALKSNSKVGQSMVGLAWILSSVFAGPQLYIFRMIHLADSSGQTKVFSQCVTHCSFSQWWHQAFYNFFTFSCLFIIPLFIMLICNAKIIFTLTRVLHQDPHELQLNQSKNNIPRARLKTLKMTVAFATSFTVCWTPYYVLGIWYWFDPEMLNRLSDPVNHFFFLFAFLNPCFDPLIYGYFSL

SMILES | Potency [1] | Potency [2] | Potency [3] | Potency [4] | Potency [5] | Potency [6] | Potency [7] | Potency [8] | Potency [9] | Potency [10] | Potency [11] | Potency [12] | Potency [13] | Potency [14] | Potency [15] | Potency [16] | Potency [17] | Potency [18] | Potency [19] | Potency [20]
Cc1ccc(OP(=O)(Oc2ccc(C)cc2)Oc2ccc(C)cc2)cc1 | inactive | 61 µM (active) and inactive | inactive | inactive | inactive | inactive | inactive | inactive | inactive | inactive | inactive | inactive | inactive | inactive | inactive | inactive | inactive |  |  | 
OCC1CO1 (centres undefined) | inactive | inactive | inactive | inactive | inactive | inactive |  | 41.5 µM (active) and inactive | inactive | inactive |  | inactive | inactive | inactive | inactive | inactive | inactive | inactive | inactive | 
Oc1cc(Cl)ccc1Cl | inactive | inactive | inactive | inactive | inactive | inactive | inactive | inactive | inactive | inactive | inactive |  | inactive | inactive | inactive | inactive | inactive | inactive | inactive | inactive
CCOP(=S)(OCC)Oc1cc(C)nc(C(C)C)n1 | inactive | inactive | inactive | inactive | inactive | inactive | inactive | inactive | inactive | inactive | inactive | inactive | inactive | inactive | inactive | inactive | inactive | inactive | inactive | inactive
COC(C)(C)CCCC(C)C/C=C/C(C)=C/C(=O)OC(C)C (centres undefined) | inactive | 47.8 µM (active) | inactive | inactive | inactive |  |  | inactive | inactive | inactive | inactive | inactive |  | inactive | inactive | inactive | inactive | inactive | inactive | 3.3 nM (active) and inactive
BrCCc1ccccc1 | inactive | inactive | inactive | inactive | inactive |  | inactive | inactive | inactive | inactive | inactive | inactive | inactive | inactive |  | inactive | inactive | inactive | inactive | inactive
C=CC(=O)OCC(C)C | inactive | inactive | inactive | inactive | inactive |  | inactive | inactive |  | inactive | inactive | inactive | inactive | inactive |  | inactive |  | inactive | inactive | 
CCOP(=O)(CN(CCO)CCO)OCC | inactive | inactive | inactive | inactive | inactive |  | inactive | inactive | inactive | inactive | inactive | inactive | inactive |  | inactive | inactive | inactive | inactive | inactive | 
CN(C)N=O | inactive | inactive | inactive | inactive | inactive |  | inactive | inactive | inactive | inactive |  | inactive | inactive | inactive | inactive | inactive | inactive | inactive | inactive | inactive
Cc1cccc(N)c1 | inactive | inactive | inactive | inactive | inactive |  | inactive |  | inactive |  | inactive | inactive | inactive | inactive |  | inactive | inactive | inactive | inactive | inactive
O=P(O)(O)CN(CP(=O)(O)O)CP(=O)(O)O | inactive | inactive | inactive | inactive | inactive |  | inactive | inactive | inactive | inactive | inactive |  | inactive | inactive |  | inactive | inactive | inactive | inactive | inactive
CC(C)=CC1C(C(=O)OCc2cccc(Oc3ccccc3)c2)C1(C)C (centres undefined) | inactive | inactive | inactive | inactive | inactive |  |  | inactive | inactive | inactive | inactive | inactive | inactive | inactive | inactive | inactive | inactive | inactive | inactive | inactive
O=c1[nH]c(=O)[nH]c(=O)[nH]1 | inactive | inactive | inactive | inactive | inactive |  |  | inactive |  | inactive | inactive | inactive | inactive | inactive | inactive | inactive | inactive | inactive | inactive | inactive
O=P(O)(Oc1ccccc1)Oc1ccccc1 | inactive | inactive | inactive | inactive | inactive |  | inactive | inactive | inactive | inactive | inactive | inactive | inactive |  |  | inactive |  | inactive | inactive | 
O=NN1CCOCC1 | inactive | inactive | inactive | inactive | inactive |  | inactive | inactive | inactive | inactive | inactive | inactive |  | inactive | inactive | inactive | inactive | inactive | inactive | inactive

Source: PubChem BioAssay (Tox21)
